Results on 12 compounds are retold here after the supplement of paper PMC9588786.

± gives the standard deviation of the averaged measurements.
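Also: viability read as CCK-8 absorbance at 450 nm in cells co-exposed to the GPX4 inhibitor RSL3, relative to a 0.01% DMSO vehicle control.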

The assay deals with HT-1080. Description: relative cell viability with RSL3 co-treatment (fraction of control); higher = stronger protection from RSL3-induced ferroptosis (higher viability). As to conditions: 10 µM.
Consider `CS(=O)(=O)N1CCc2c(-c3cnc(N)nc3)nc(N3CCOCC3)nc21`, for which the relative cell viability stood at 0.85 ± 0.061.
On to `CCN1CCN(Cc2ccc(Nc3ncc(F)c(-c4cc(F)c5nc(C)n(C(C)C)c5c4)n3)nc2)CC1`, for which the relative cell viability is 0.42 ± 0.026.
With `COc1cc(-c2cc(-c3ccc(N4CCNCC4)cc3)cnc2C)cc(OC)c1OC`, the relative cell viability is 0.74 ± 0.075.
The figure for `COc1cc2ncc(-c3ccccc3)nc2cc1OC` [Tyrphostin AG 1296] is 0.567 ± 0.11.
The value for `C[C@H](Nc1ncnc2[nH]cnc12)c1cc2ccc(F)cc2nc1-c1ccccn1` was 0.59 ± 0.18.
The value for `CC(C)n1nc(-c2cc3cc(O)ccc3[nH]2)c2c(N)ncnc21` [Torkinib (PP242)] was 0.833 ± 0.12; that for `Cc1cc(Nc2cc(N3CCN(C)CC3)nc(/C=C/c3ccccc3)n2)n[nH]1` was 0.203 ± 0.1.
For the compound `CN(C[C@@H]1COCCO1)S(=O)(=O)Nc1ccc2ccc3ncc(-c4cnn(C)c4)cc3c(=O)c2c1`, the relative cell viability worked out at 0.657 ± 0.25.
The value for `CNc1nc(-c2ccc3c(N)n[nH]c3c2)cc(N2C[C@@H](C(=O)NC3CCCCC3)CC[C@H]2C)n1` was 0.647 ± 0.13; that for `Cc1ccc(C(=O)Nc2cccc(C(F)(F)F)c2)cc1Nc1nc(-c2cccnc2)nc2c1cnn2C` was 0.473 ± 0.23; that for `CO[C@H]1C[C@@H]2CC[C@@H](C)[C@@](O)(O2)C(=O)C(=O)N2CCCC[C@H]2C(=O)O[C@H]([C@H](C)C[C@@H]2CC[C@@H](OP(C)(C)=O)[C@H](OC)C2)CC(=O)[C@H](C)/C=C(\C)[C@@H](O)[C@@H](OC)C(=O)[C@H](C)C[C@H](C)/C=C/C=C/C=C/1C` [Ridaforolimus (Deforolimus, MK-8669)] was 0.847 ± 0.14.
For the compound `Oc1cc(O)cc(/C=C/c2ccc(O)c(O)c2)c1` [Piceatannol], the relative cell viability worked out at 0.717 ± 0.04.
